Test results reported in PubChem BioAssay AID485349 (National Center for Advancing Translational Sciences (NCATS), 2010).
Screen size: about 320,000 compounds; about 620 (0.19%) were called active. The sample holds actives, similar compounds and a random draw of the others, so the mix is not that of the screen. Unmarked numbers belong to inactive results. Calls follow the shape of the dose curve; as a rule, active = well fitted activation curve with a large enough effect; inconclusive = small, poorly fitted or top-dose-only effect; inactive = no such curve, though single readings can be large or run the other way.

Test: qHTS Assay for Identifying a Potential Treatment of Ataxia-Telangiectasia; also: nearly all actives have a fitted effect of over 45% in size; as to activation: % of control where 0% means no effect
Conditions: F2112 A-T fibroblasts, KAP-1 phosphorylation AlphaLISA, neocarzinostatin DNA damage 30 min before lysis; series mostly up to 57.5 µM; activation: at the top concentration
Method in brief: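 ATM-like activity read as KAP-1 phosphorylation via AlphaLISA donor/acceptor antibody pairs after lysis and 6 hr at 25C. Cells were ATM-null patient fibroblasts (F2112, hTERT), dosed 60 min, then exposed to the DSB inducer NCS for 30 min.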
Potency is read from the fitted curve at half-maximal effect.

Row | Structure (SMILES) | activation | Potency
1 | O=C(CNCc1cccs1)Nc1cc(S(=O)(=O)N2CCCC2)ccc1Cl | – | 3.16 µM (active)
2 | COCCn1c(C)cc(C(=O)COC(=O)/C=C/c2cccc(OC)c2)c1C | -1.3% | –
3 | Nc1cc(N)nc(SCc2cccc(F)c2)n1 | 24.3% | –
4 | O=C(NCCc1csc(-c2ccccc2)n1)c1ccccc1F | – | 22.4 µM (active)
5 | COc1cccc(C2CC(c3cccs3)=NN2C(=O)CSC2=NCCS2)c1OC (centres undefined) | 2.45% | –
6 | CN(Cc1nc(-c2cnccn2)no1)Cc1n[nH]c2c1CCCCC2 | – | 31.6 µM (active)
7 | CCOC(=O)CCCNC(=O)COC(=O)/C=C/c1ccc2c(c1)OCO2 | 2.79% | –
8 | CCCCNC(=O)C(C)N(CCN(C)C)C(=O)CCCN1C(=O)NC(c2ccc(Cl)cc2)C(C(=O)OCc2ccccc2)=C1C (centres undefined) | 8.76% | –
9 | CS(=O)(=O)c1ccc(Cl)c(NC(=O)COC(=O)c2cccc(S(=O)(=O)N3CCCC3)c2)c1 | -0.484% | –
10 | CCOC(=O)C1=C(C)N(C[C@@H]2CC[C@@H](Cc3ccc(-c4ccccc4)cc3)O2)C(=O)NC1c1ccc([N+](=O)[O-])cc1 (some centres undefined) | 2.54% | –
11 | O=C(NCC1CCCO1)c1ccc(S(=O)(=O)Nc2ccc(F)cc2)cc1 (centres undefined) | 0.226% | –
12 | O=C(CN1C(=O)CC(c2ccccc2)=Nc2ccccc21)NC1CCCCC1 | -3.66% | –
13 | COc1ccc(N(CC(=O)Nc2ccc(C)cc2C)S(=O)(=O)c2ccccc2[N+](=O)[O-])c(OC)c1 | 2.47% [at 11.5 µM] | –
14 | Cc1ccc(CNC(=O)Cc2cn(C)c3ccccc23)cc1 | 12.3% | –
15 | CCCNC(=O)N1CCN(C(=O)NCCC)CC1 | -6.58% | –
16 | O=S(=O)(NCCc1csc(-c2ccccc2)n1)c1cccnc1 | -3.45% | –
17 | Cc1c(N=Nc2ccc(N(C)C)cc2)c(=O)n(-c2ccccc2)n1C | -13% | –
18 | O=C1CCCN1C(=O)COc1ccc([N+](=O)[O-])cc1 | -6.5% | –
19 | COc1ccc2[nH]c3c(c2c1)CCN1C(=O)C(CC(=O)NCCCN(C)C)C[C@H](C(=O)N2CCOCC2)[C@@]31CCC1CCCC1 (some centres undefined) | -3.33% | –
20 | ONC(=Nc1ccc(Cl)cc1)c1ccccc1Cl | 6.68% | –
21 | CCOC(=O)c1c(C)[nH]c(C)c1S(=O)(=O)NCCCc1ccco1 | 0.382% | –
22 | CC(=O)Oc1ccc(C(C)=O)c2c1OCCO2 | 1.49% | –
23 | CC1(C)CCSC(/C=C/c2ccccc2)=N1 | 24.1% | –
24 | CS/C(=C\[N+](=O)[O-])Nc1ccc(C)cc1 | -0.888% | –
25 | C#CCOCCOCCOCCNc1nc(N2CCN(C(=O)[C@H](CCC(=O)O)n3cc(C(N)CO)nn3)CC2)nc(N2CCN(C(=O)[C@H](CCCCN)n3cc(C(N)[C@H](C)CC)nn3)CC2)n1 (some centres undefined) | -9.68% | –
26 | COc1ccc(NC(=O)Cn2cc(C(=O)c3ccncc3)c(=O)c3cc(C)ccc32)cc1Cl | – | 28.2 µM (active)
27 | C=CC(COCc1ccccc1)N(CC(=O)OC)S(=O)(=O)c1cc(Br)ccc1OC (centres undefined) | -2.37% | –

Row | Structure (SMILES) | activation | Potency
28 | O=C(Nc1ccccc1C(=O)N1CCCCC1)c1ccco1 | 8.96% | –
29 | Cc1cccc2c1-c1sc(C(=O)NCCCN3CCc4ccccc4C3)cc1CO2 | -1.52% | –
30 | CN(C(=O)COC(=O)c1cc(=O)[nH]c2ccccc12)C1CCCCC1 | -2.3% | –
31 | CCCCCCCCCCCCN1C(=O)CSC1c1cccnc1 (centres undefined) | 8.52% | –
32 | COC(=O)c1ccc(C2C(Oc3ccccc3C)C(=O)N2CCc2ccc(OC)c(OC)c2)cc1 (centres undefined) | 26.3% | –
33 | COc1ccnc2c1c(=O)n(Cc1cccc(F)c1)c(=O)n2C | 3.98% | –
34 | O=S(=O)(NC1CCN(S(=O)(=O)c2ccc3c(c2)OCCO3)CC1)c1c(F)cccc1F | -5% | –
35 | O=C(Nc1ccccc1)N1CCC(C(=O)N2CCN(Cc3ccccc3)CC2)CC1 | -5.34% | –
36 | O=C(O)c1[nH]c2ccccc2c1C(c1cccc(O)c1)c1c(C(=O)O)[nH]c2ccccc12 | -5.26% | –
37 | O=C(NCCC(=O)N1O[C@@H]2C=C[C@H]1C2)OCC1c2ccccc2-c2ccccc21 | -1.69% [at 11.5 µM] | –
38 | CCOc1ccc(C(C)NC(=O)CN2C(=O)NC3(CCCCC3)C2=O)cc1OCC (centres undefined) | 9.29% | –
39 | CC1CC(C)(C)n2c(O)c(N=NC(N)=S)c3cccc1c32 (centres undefined) | – | 12.6 µM (active)
40 | COC(=O)c1cc2occc2n1Cc1nc(-c2ccccc2C)oc1C | -6.52% | –
41 | CC[C@]1(C(=O)OC)[C@H]2C(=O)N(Cc3ccccc3)C(=O)[C@H]2[C@H]2CN=C(SCc3ccccc3)N21 | 5.41% | –
42 | COc1ccc(C2=NN(C(C)=O)C(c3ccccc3)C2)cc1 (centres undefined) | 1.93% | –
43 | COc1ccc(C2CC(c3cccs3)=NN2c2ccc(F)cc2)cc1OC (centres undefined) | – | 25.1 µM (active)
44 | Cc1cccc(CN2CCN(Cc3cnn(-c4ccccc4F)c3)CC2CCO)n1 (centres undefined) | 11.2% | –
45 | CC(=O)Oc1ccccc1C1=NN(C(C)=O)C(c2ccccc2)C1 (centres undefined) | -4.03% | –
46 | Cc1ccc(S(=O)(=O)N2CCN(C)CC2)cc1C(=O)NC1CCCCC1 | 1.7% | –
47 | COc1ccc(C2CC(c3cccs3)=NN2c2nc(C)c(C(C)=O)s2)cc1OC (centres undefined) | 25% | –
48 | CC1(C)Cc2cccc(OCC(=O)N3CCN(c4ccc([N+](=O)[O-])cc4)CC3)c2O1 | -15% | –
49 | CCC(=O)Nc1ccc(-c2ccc(N3CCCCC3)nn2)cc1 | 1.96% | –
50 | Fc1ccc(N2N=C(c3cccs3)CC2c2ccco2)c(F)c1 (centres undefined) | – | 28.2 µM (active)
51 | CCn1ccnc1CN(C)Cc1nc(-c2ccc3c(c2)OCO3)no1 | -0.159% | –
52 | CCOC(=O)N1CCC(Nc2c(NCCN3CCN(c4cccc(Cl)c4)CC3)c(=O)c2=O)CC1 | 7.77% | –
53 | O=C1[C@@H](c2ccccc2)[C@@H](c2ccccc2)N1c1cccnc1 | 10.1% | –
54 | COc1ccc2c(c1)c(=O)c(C(=O)c1ccc(Cl)cc1)cn2CC(=O)Nc1ccc(F)cc1 | 16.2% | –
